Assay results reported in PubChem BioAssay AID2284324 (EPA ToxCast).
Records with an inconclusive call do not appear. The source made the active and inactive calls. The calls were made as follows: active = hit-call score of the fitted dose curve at least 0.9, where 1 is the maximum; inconclusive = response in the unintended direction; inactive = score below 0.9.

System: Japanese medaka Glucocorticoid Receptor (GR), gene 101170451
Assay: ATG_jmGR_EcoTox2: Attagene TRANS-FACTORIAL EcoTox-2 HepG2 Assay for Japanese medaka Glucocorticoid Receptor (GR)
Description: ATG_EcoTox2 is a cell-based, multiplexed assay created by modifying the existing Attagene TRANS-FACTORIAL system to include a panel of nuclear receptors from some or all the following species: human (Homo sapiens), african clawed frog (Xenopus laevis), rainbow trout (Oncorhynchus mykiss), japanese medaka (Oryzias latipes), and zebrafish (Danio rerio). The ECOTOX2-FACTORIAL format uses HepG2, a human liver cell line, with measurements taken at 24 hours after chemical dosing in a 24-well plate. ATG_jmGR_EcoTox2 is one of 29 assay components calculated in the ATG_EcoTox2 assay. It is designed to make measurements of mRNA induction, a form of inducible reporter, as detected with fluorescence intensity signals by Reverse transcription polymerase chain reaction (RT-PCR) and Capillary electrophoresis technology.The assay endpoint ATG_jmGR_EcoTox2 was analyzed in the positive analysis fitting direction relative to DMSO as the negative control and baseline of activity. Using a type of inducible reporter, measures of mRNA for gain-of-signal activity can be used to understand the reporter gene at the transcription factor-level as they relate to the gene for glucocorticoid receptor. Furthermore, this assay endpoint can be referred to as a primary readout, because this assay has produced multiple assay endpoints where this one serves a reporter gene function. […]

Compound | outcome
CCCCOCN(C(=O)CCl)c1c(CC)cccc1CC | inactive
O=P(Oc1ccccc1)(Oc1ccccc1)Oc1ccccc1 | inactive
